A selection: hits, their analogues and other compounds. The true share with any hit is near 9.3%.
HCMV antiviral: blocks human cytomegalovirus replication. hit rate 4.5% among 410,000. activity change, negative = inhibition, % at 57.5 µM. HFF cells, HCMV-luciferase reporter, 72 h; hits give low values; in the data active = activity change below about -60%; inconclusive = no clear call, values can overlap the other calls; inactive = above about -39%
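Two-dose cell screen: HFF monolayers treated with compounds and infected with luciferase-expressing HCMV at 1 PFU/cell, 72 h at 37C, then lysed for luciferase measurement.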
FMDV antiviral: antivirals against foot and mouth disease virus; FMDV antiviral cell-based qHTS; hit rate 1.2% among 410,000; Potency, µM (top dose mostly 57.9 µM), for inactives: top-dose activity change, negative = inhibition, actives largely listed as inhibitors; calls by dose curve; tested in HEK293T cells; also: read-out not given here; potency is read from the fitted curve at half-maximal effect; nearly all actives have a fitted effect of over 45% in size
VACV Venus inh: vaccinia inhibition (Venus reporter). Potency, µM (top dose mostly 36.5 µM), for inactives: at the highest dose activity change, negative = inhibition, most hits filed as inhibitors. hit rate 0.46% among 330,000. Vaccinia virus Venus reporter expression, fluorescence; calls by dose curve; tested in A549 cells; also: potency is read from the fitted curve at half-maximal effect; nearly all actives have a fitted effect of over 30% in size
HCV inhibitor: inhibitors of hepatitis C virus infection; hit rate 3.4% among 340,000; Potency, µM (series often up to 41.8 µM), inactives show at the top dose activity change, negative = inhibition, actives largely listed as inhibitors; Huh7.5.1 HCVcc-Cre infection, luciferase reporter, 44 h; also: potency is read from the fitted curve at half-maximal effect
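Infectious HCVcc-Cre (~0.5 moi) was added to cells just after compound, with cells seeded 4 h earlier at 1,000 per well. Luciferase activity after 44 h culture reported infection; substrate was incubated 15 min at room temperature before reading.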
Sm TGR inh: blocks Schistosoma mansoni thioredoxin glutathione reductase; AID 485364; hit rate 3% among 360,000; Potency, µM (top dose mostly 114 µM), inactives show at the top dose activity change, negative = inhibition, actives largely listed as inhibitors; purified TGR, DTNB reduction, TNB absorbance 405 nm; also: potency is read from the fitted curve at half-maximal effect; nearly all actives have a fitted effect of over 60% in size
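TGR 20 nM + NADPH 100 uM (dispensed conc.), cpd preinc 15 min RT; start with NADPH (500 uM addition) then DTNB (15 mM addition). Kinetic TNB absorbance, 405 nm filter. Four-parameter Hill fit across titration.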
VACV mCherry inh: inhibitors of vaccinia virus infection (mCherry reporter signal) | Vaccinia virus mCherry reporter infection, fluorescence | Potency, µM (top dose mostly 36.5 µM), without a hit: at the highest dose activity change, negative = inhibition, hits mostly inhibitors | hit rate 0.63% among 310,000; calls by dose curve; tested in A549 cells; also: potency is read from the fitted curve at half-maximal effect; nearly all actives have a fitted effect of over 35% in size
Numbers without * were called inactive; i = inactive; ? = inconclusive; . = not tested or not shown; [ ] = another dose, or the depositor's remark. Unless noted, calls follow the shape of the dose curve; as a rule, active = well fitted curve in the direction sought with a large enough effect; inconclusive = small, poorly fitted or top-dose-only effect, or another doubt; inactive = no such curve, though single readings can be large; an effect the other way counts as inactive or inconclusive. % is scaled to controls: 0 for no effect and ±100 for the full control effect.

SMILES	HCMV antiviral	FMDV antiviral	VACV Venus inh	HCV inhibitor	Sm TGR inh	VACV mCherry inh
O=C1N/C(=N\N=C\c2ccccn2)SC1Cc1cccc(SC(F)F)c1 (stereo not given)	-99*	-17%	-10%	?	5%	-12%
CCOC(=O)C1=C[C@@H](C(C)(C)C)N(S(=O)(=O)c2ccc(C)cc2)[C@H]1c1ccc(Cl)c(Cl)c1	-88*	?	-5%	.	.	i
COC(=O)Cn1c(=O)c2c(nc3n2CCCN3Cc2ccccc2)n(C)c1=O	-24	1%	-4%	-3%	-1%	-3%
Nc1cc[n+](CC(=O)c2ccccc2)cc1	-35	-11%	.	?	-9%	.
CCn1c(/C=C/c2ccccc2)nc2ccccc21	63	0%	-23%	7.9µM*	10%	-7%
O=C1CSC(=S)N1/N=C/c1cc(Br)ccc1O	.	.	.	.	7.9µM*	.
CSc1nc(C)cc(OCC(=O)N/N=C/c2ccccc2O)n1	?	?	?	6.3µM*	0%	11µM*
S=C(N/N=C/c1ccc2ncccc2c1)Nc1cccnc1	-71*	14µM*	.	0%	2%	.
O=C(CCl)NC(Cc1ccccc1)c1ccccc1 (stereo not given)	-22	?	1%	-19%	22µM*	4%
CCc1ccc(C(=O)Nn2c(C)nc3ccccc3c2=O)cc1	85	4%	.	3%	-2%	.
O=C(CC(Nc1ccc(F)cc1)C(=O)O)c1ccccc1 (stereo not given)	-102*	29%	-2%	1%	1.8µM*	-15%
O=C(NCc1ccccc1)C1CCN(S(=O)(=O)c2cc([N+](=O)[O-])ccc2Cl)CC1	-2	-17%	-9%	-9%	-8%	-23%
CCN1CCN(CCNC(=O)c2ccc3nc(-c4cccc(C)c4)c(-c4cccc(C)c4)nc3c2)CC1	-109*	-19%	.	?	-12%	.
COc1ccc(-c2cn3c(C)c(C(=O)N4CCCc5ccccc54)sc3n2)cc1	?	?	?	11µM*	.	10µM*
COc1cccc(-n2cn[nH]c2=S)c1	14	3%	4%	5%	-3%	i
CC(=O)c1c(NC(=O)c2ccccc2)[nH]c(-c2ccccc2)nc1=S	-84*	-9%	5%	1%	0%	-8%
COc1ccc2c(c1)[C@@H]1[C@H](CO2)[C@H](c2ccccc2)[C@]2(C)C(=O)Nc3ccc(C)cc3C(=O)N12	.	-28%	-22%	-6%	-6%	-19%
Cc1ccc(S(=O)(=O)C(NC(=O)c2ccccc2)=C(Cl)Cl)cc1	-74*	13µM*	?	?	.	?
O=C(CSc1nnc2ccc(-c3ccc(F)cc3)nn12)N1CCCC1	12	-13%	5%	16%	-2%	0%
Cc1cccc(C(=O)OCC(=O)c2c(N)n(CC(C)C)c(=O)n(C)c2=O)c1[N+](=O)[O-]	?	?	-11%	14µM*	0%	-23%
COc1ccc2sc(N(CCCN(C)C)C(=O)c3ccc(S(=O)(=O)N4CCCC4)cc3)nc2c1	15	-12%	-24%	?	-1%	-10%
c1ccc(CN2CCN(c3ncnc4c3[nH]c3ccccc34)CC2)cc1	-106*	10µM*	?	11µM*	7%	7.1µM*
CCc1nc2oc3cc(OC)ccc3c(=O)c2c(=O)n1Cc1ccco1	-35	-21%	.	-13%	28µM*	.
Cc1ccc2oc(Nc3nc(C)cc(C)n3)nc2c1	71	54%	-7%	21%	7%	-11%
COCC(=O)N1CCC(Oc2ccc(C(=O)N(C)CCCC3CCCC3)cc2)CC1	-67*	?	.	?	-11%	.
SMILES	HCMV antiviral	FMDV antiviral	VACV Venus inh	HCV inhibitor	Sm TGR inh	VACV mCherry inh
COc1cccc(/C=N/n2c(N)c(S(=O)(=O)c3cccs3)c3nc4ccccc4nc32)c1OC	-81*	17%	.	?	10%	.
CCOC(=O)c1ccc(N2CCOCC2)c(NC(=O)c2c(-c3ccccc3)noc2C)c1	-5	-13%	-29%	?	33%	-9%
Cc1c(C=O)c2ccccn2c1C(=O)c1ccc(Cl)c([N+](=O)[O-])c1	-31	?	6%	22%	-23%	0%
Cc1cc(C)cc(CC(=O)N2CCC2(C)C(=O)NS(=O)(=O)c2ccccc2C)c1 (stereo not given)	11	-11%	1%	.	.	27%
Cc1[nH]c2ccccc2c1C(c1ccncc1)N1CCCCC1 (stereo not given)	18	-13%	-8%	-16%	1.8µM*	0%
CCOC(=O)CC(NC(=O)C(Cc1ccc(N(CCCl)CCCl)cc1)NC(C)=O)C(=O)OCC (stereo not given)	-92*	-30%	-8%	?	-4%	i
CCc1nnc(NC(=O)CSc2nc3ccccc3s2)s1	1	7%	-7%	13%	-7%	-3%
Cc1ccc(S(=O)(=O)Nc2ccc(S(=O)(=O)Nc3cc(C)nc(C)n3)cc2)cc1	-19	84%	-9%	13%	4%	i
CC(C)[C@H](CO)Nc1nc(NCc2ccc(S(N)(=O)=O)cc2)c2ncn(C(C)C)c2n1	-96*	-29%	?	?	4%	?
O=C1c2ccccc2S(=O)(=O)c2cc(C(=O)N(c3ccccn3)c3ccccn3)ccc21	15	7%	-7%	-5%	4%	i
O=C1NC2(CCCCC2)N=C1c1ccc(Br)cc1	2	18%	-3%	1%	-3%	-11%
O=C(CCN1C(=O)/C(=C/c2ccccc2Cl)SC1=S)Nc1ccccn1	4	-26%	.	0%	-1%	.
Cc1ccc(NC(=S)Nc2cccc3cnccc23)cc1	31	13%	-12%	-29%	45µM*	-4%
CCOC(=O)N1CCc2c(sc(NCc3cccs3)c2C(=O)Nc2ccc(OC)cc2OC)C1	-91*	?	-9%	.	?	-13%
Cc1ccc(C(=O)N2c3nc(-c4ccco4)nn3C3(CCCCC3)[C@@H]3CCCC[C@@H]32)cc1	-38	-28%	-13%	.	11µM*	-9%
O=C(CN1CCCCCCC1)N/N=C/c1ccc([N+](=O)[O-])o1	?	-9%	10µM*	?	14µM*	11µM*
CC(=O)c1ccc(-c2ccc(C(=O)NC3CCCCCC3)o2)cc1	-20	12%	2%	10%	22µM*	i
O=C1NC2(CCCCC2)N=C1c1ccc(F)cc1	-74*	-15%	-10%	.	2%	-15%
COc1ccc(S(=O)(=O)NCc2ccc3c(c2)CCN3C(=O)c2ccc(C)cc2)cc1Cl	-26	-15%	-17%	.	0%	-22%
CC(=O)Nc1ccc(C#Cc2ccc(NC(C)=O)cc2)cc1	-72*	.	-6%	-6%	5%	-16%
c1ccc(-c2nc(NC3CCCC3)c3ccccc3n2)cc1	20	?	?	1.3µM*	-12%	-14%

Bioassay records (PubChem BioAssay)
